For experiment [1], the system named is ABL2. Also noted: species or system human, MV4-11 + K-562 + COLO205 + SK-N-BE2 + OVCAR-8. To be noted: read-out: apparent Kd, n = 1.
For experiment [2], the system named is HCK. Also noted: species or system human, MV4-11 + K-562 + COLO205 + SK-N-BE2 + OVCAR-8. To be noted: read-out: apparent Kd, compound concentrations: 100 nM and 1000 nM (sheet 'Samples'), n = 1.
Experiment [3] relates to PTK6. Also noted: species or system human, MV4-11 + K-562 + COLO205 + SK-N-BE2 + OVCAR-8. Particulars: read-out: apparent Kd, compound concentrations: 100 nM and 1000 nM (sheet 'Samples'), n = 1.
The subject of experiment [4] is RIPK2. Also on record: species or system human, MV4-11 + K-562 + COLO205 + SK-N-BE2 + OVCAR-8. To be noted: read-out: apparent Kd, n = 1.
The test system of experiment [5] is RIPK3. Also noted: species or system human, MV4-11 + K-562 + COLO205 + SK-N-BE2 + OVCAR-8. To be noted: read-out: apparent Kd, compound concentrations: 100 nM and 1000 nM (sheet 'Samples'), n = 1.
Experiment [6] concerns ABL1. Also noted: species or system human, MV4-11 + K-562 + COLO205 + SK-N-BE2 + OVCAR-8. Particulars: read-out: apparent Kd, n = 1.
In experiment [7] the test system is LCK. Also noted: species or system human, MV4-11 + K-562 + COLO205 + SK-N-BE2 + OVCAR-8. Particulars: read-out: apparent Kd, compound concentrations: 100 nM and 1000 nM (sheet 'Samples'), n = 1.
Experiment [8] deals with YES1. Also noted: species or system human, MV4-11 + K-562 + COLO205 + SK-N-BE2 + OVCAR-8. To be noted: read-out: apparent Kd, compound concentrations: 100 nM and 1000 nM (sheet 'Samples'), n = 1.
Experiment [9] has as its system BCR. Also on record: species or system human, MV4-11 + K-562 + COLO205 + SK-N-BE2 + OVCAR-8. To be noted: read-out: apparent Kd, n = 1.
Experiment [10] concerns GAK. Also on record: species or system human, MV4-11 + K-562 + COLO205 + SK-N-BE2 + OVCAR-8. Particulars: read-out: apparent Kd, n = 1.
Experiment [11] concerns RET. Also on record: species or system human, MV4-11 + K-562 + COLO205 + SK-N-BE2 + OVCAR-8. Particulars: read-out: apparent Kd, compound concentrations: 100 nM and 1000 nM (sheet 'Samples'), n = 1.
The subject of experiment [12] is CLK1. Also on record: species or system human, MV4-11 + K-562 + COLO205 + SK-N-BE2 + OVCAR-8. To be noted: read-out: apparent Kd, n = 1.
Experiment [13] deals with CLK4. Also noted: species or system human, MV4-11 + K-562 + COLO205 + SK-N-BE2 + OVCAR-8. To be noted: read-out: apparent Kd, n = 1.
Experiment [14] addresses Q6ZSR9 (human, UniProt Q6ZSR9). Also noted: species or system MV4-11 + K-562 + COLO205 + SK-N-BE2 + OVCAR-8. Particulars: read-out: apparent Kd, n = 1.
Experiment [15] deals with TNK1. Also on record: species or system human, MV4-11 + K-562 + COLO205 + SK-N-BE2 + OVCAR-8. Particulars: read-out: apparent Kd, n = 1.
Experiment [16] concerns FYN. Also noted: species or system human, MV4-11 + K-562 + COLO205 + SK-N-BE2 + OVCAR-8. Particulars: read-out: apparent Kd, compound concentrations: 100 nM and 1000 nM (sheet 'Samples'), n = 1.
Experiment [17] has as its system CSNK2A1;CSNK2A3. Also noted: species or system human, MV4-11 + K-562 + COLO205 + SK-N-BE2 + OVCAR-8. Particulars: read-out: apparent Kd, n = 1.
In experiment [18] the test system is CSNK2A2. Also noted: species or system human, MV4-11 + K-562 + COLO205 + SK-N-BE2 + OVCAR-8. Particulars: read-out: apparent Kd, n = 1.
Where [19] appears, read: compound concentrations:100 nM and 1000 nM (sheet 'Samples').

Where two headings read alike, the source gives them in different places.

Chain of Q6ZSR9 (Q6ZSR9 whole entry, looked up): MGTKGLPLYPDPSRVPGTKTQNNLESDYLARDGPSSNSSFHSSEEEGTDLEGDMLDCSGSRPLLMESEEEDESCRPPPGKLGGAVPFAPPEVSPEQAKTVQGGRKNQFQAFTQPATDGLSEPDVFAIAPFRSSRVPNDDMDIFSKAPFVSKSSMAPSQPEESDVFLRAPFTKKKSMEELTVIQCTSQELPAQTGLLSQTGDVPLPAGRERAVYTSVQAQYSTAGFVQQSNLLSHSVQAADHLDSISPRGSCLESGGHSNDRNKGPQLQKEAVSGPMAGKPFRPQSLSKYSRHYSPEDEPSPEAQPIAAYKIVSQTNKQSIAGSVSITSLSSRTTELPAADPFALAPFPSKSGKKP

For `Cc1cc(O)cc(C)c1/C=C/c1cncc(-c2nn[nH]n2)c1.Cl` [GW441806A], the potency estimated from few doses was 1050 nM in [1] (compound concentrations: 100 nM and 1000 nM (sheet 'Samples'), CATDS: 4.9411968087492097E-2); 799 nM in [2] (CATDS: 5.4045361972082297E-2); 947 nM in [3] (CATDS: 5.1044813253260601E-2); 18 nM in experiment [4] (compound concentrations: 100 nM and 1000 nM (sheet 'Samples'), CATDS: 0.246510095033628); 2090 nM in [5] (CATDS: 4.07522630784811E-2).
As for `CN1CCN(Cc2cccc(-c3ccc4c(Nc5ccc(Oc6ccccc6)cc5)ccnc4c3)c2)CC1` [GW578342X], the potency estimated from few doses in experiment [6] (compound concentrations: 100 nM and 1000 nM (sheet 'Samples'), CATDS: 7.7551536280391298E-2) was 1560 nM; in [2] (CATDS: 0.21487500019283201), 115 nM; in experiment [7] (CATDS: 8.3289760013849606E-2), 1190 nM; in experiment [3] (CATDS: 7.71683723921405E-2), 1600 nM; in [4] (compound concentrations: 100 nM and 1000 nM (sheet 'Samples'), CATDS: 0.17287191269560401), 177 nM; in experiment [5] (CATDS: 0.10117998061927), 638 nM. In addition, the potency estimated from few doses in experiment [8] (CATDS: 0.46544607401261401) was 32.3 nM.
Regarding `Fc1cc(Cl)ccc1Nc1ccnc2cc(-c3ccc(CN4CCOCC4)o3)ccc12` [GW560109X], the potency estimated from few doses was 1200 nM in experiment [6] (compound concentrations: 100 nM and 1000 nM (sheet 'Samples'), CATDS: 5.7871370068112001E-2); 810 nM in experiment [1] (compound concentrations: 100 nM and 1000 nM (sheet 'Samples'), CATDS: 6.6885266429186699E-2); 66.4 nM in [9] (compound concentrations: 100 nM and 1000 nM (sheet 'Samples'), CATDS: 0.27388815671753503); 1100 nM in experiment [10] (compound concentrations: 100 nM and 1000 nM (sheet 'Samples'), CATDS: 5.9630252923923099E-2); 1480 nM in experiment [2] (CATDS: 5.4118184617509203E-2); 780 nM in [3] (CATDS: 6.7887281457167797E-2). The potency estimated from few doses is 400 nM in [11] (CATDS: 9.1999760709611106E-2); 82.6 nM in experiment [4] (compound concentrations: 100 nM and 1000 nM (sheet 'Samples'), CATDS: 0.235092034784944); 641 nM in [5] (CATDS: 7.3765709446288102E-2).
As to `COc1cc2ncn(-c3cc(OCCCc4ccccc4)c(C(N)=O)s3)c2cc1OC` [GSK205189A], the potency estimated from few doses in experiment [1] (setting [19]) was 956 nM; in experiment [12] (setting [19]), 105 nM; in experiment [13] (setting [19]), 1340 nM; in experiment [10] (setting [19]), 663 nM; in [14] (setting [19]), 1480 nM; in experiment [15] (setting [19]) it was 42.3 nM.
With `Fc1ccc(-c2c(-c3ccncc3)[nH]c3nccnc23)cc1` [RO1155697-000], the potency estimated from few doses in experiment [4] (setting [19]) is 828 nM.
For `COc1cc2ncn(-c3cc(OCc4cccs4)c(C(N)=O)s3)c2cc1OC` [GSK312948A], the potency estimated from few doses in experiment [14] (setting [19]) is 2250 nM.
Consider `CN1CCc2ccc(Nc3nccc(-c4c(-c5cccc(NC(=O)c6c(F)cccc6F)c5)nc5ccccn45)n3)cc2C1.Cl` [GSK1010829B], for which the potency estimated from few doses in experiment [6] (compound concentrations: 100 nM and 1000 nM (sheet 'Samples'), CATDS: 3.3461879574950899E-2) was 1490 nM; in experiment [1] (compound concentrations: 100 nM and 1000 nM (sheet 'Samples'), CATDS: 5.23803591077244E-2) it was 515 nM; in [16] (CATDS: 4.4096007495545798E-2), 732 nM; in experiment [2] (CATDS: 7.6691780637307694E-2), 270 nM; in experiment [7] (CATDS: 0.10139412977774399), 180 nM; in experiment [11] (CATDS: 6.1387367146580003E-2), 387 nM. Besides, the potency estimated from few doses in experiment [4] (compound concentrations: 100 nM and 1000 nM (sheet 'Samples'), CATDS: 3.7106800723599898E-2) is 1110 nM; in experiment [5] (CATDS: 5.0630244265372597E-2) it was 550 nM; in experiment [15] (compound concentrations: 100 nM and 1000 nM (sheet 'Samples'), CATDS: 4.6231570261128598E-2) it was 661 nM; in experiment [8] (CATDS: 8.6634925532114604E-2) it was 225 nM.
For `COc1cccc(-c2c[nH]c3c(N/N=C/c4ccncc4)ncnc23)c1` [GW814408X], the potency estimated from few doses in experiment [6] (setting [19]) was 1980 nM; in experiment [9] (setting [19]), 1150 nM; in [17] (setting [19]), 920 nM; in [18] (setting [19]), 237 nM.
For `COc1cccc(-n2cnc3c(N/N=C/c4ccncc4)ncnc32)c1` [GW813360X], the potency estimated from few doses in [6] (compound concentrations: 100 nM and 1000 nM (sheet 'Samples'), CATDS: 0.132287686029187) was 2030 nM; in [1] (compound concentrations: 100 nM and 1000 nM (sheet 'Samples'), CATDS: 0.19344614583088601) it was 869 nM; in experiment [9] (compound concentrations: 100 nM and 1000 nM (sheet 'Samples'), CATDS: 0.226928346430948), 659 nM.
Take `CNC(=O)c1ccccc1Nc1nc(Nc2cccc(CS(C)(=O)=O)c2)ncc1C.O=CO` [GSK1520489A]: the potency estimated from few doses in experiment [6] (compound concentrations: 100 nM and 1000 nM (sheet 'Samples'), CATDS: 1.34944121173274E-2) is 401 nM; in experiment [1] (compound concentrations: 100 nM and 1000 nM (sheet 'Samples'), CATDS: 1.36244790700583E-2), 389 nM; in experiment [9] (compound concentrations: 100 nM and 1000 nM (sheet 'Samples'), CATDS: 1.52044449937046E-2), 280 nM; in experiment [12] (compound concentrations: 100 nM and 1000 nM (sheet 'Samples'), CATDS: 2.0431825511786902E-2) it was 131 nM; in experiment [13] (compound concentrations: 100 nM and 1000 nM (sheet 'Samples'), CATDS: 1.6424162942173099E-2), 226 nM; in experiment [17] (compound concentrations: 100 nM and 1000 nM (sheet 'Samples'), CATDS: 1.12264805832196E-2), 773 nM. Besides, the potency estimated from few doses in [18] (compound concentrations: 100 nM and 1000 nM (sheet 'Samples'), CATDS: 1.1107914266042299E-2) is 807 nM; in experiment [16] (CATDS: 1.4785651294397E-2), 304 nM; in experiment [2] (CATDS: 2.2518734177974401E-2) it was 105 nM; in experiment [7] (CATDS: 2.8625863065429399E-2), 63 nM; in experiment [3] (CATDS: 5.57669232791278E-2) it was 19.7 nM; in experiment [14] (compound concentrations: 100 nM and 1000 nM (sheet 'Samples'), CATDS: 1.0084125464563E-2) it was 1260 nM. Further, the potency estimated from few doses in experiment [11] (CATDS: 2.6340417566827701E-2) was 74.6 nM; in experiment [15] (compound concentrations: 100 nM and 1000 nM (sheet 'Samples'), CATDS: 3.8833580007227697E-2), 35.6 nM; in [8] (CATDS: 2.28565858871594E-2) it was 101 nM.

Values taken from PMC11062922 (Nature Chemical Biology, 2023).
